Compound activity deposited in PubChem BioAssay by National Center for Advancing Translational Sciences (NCATS).
AMA1-RON2 inh: disrupts binding of P. falciparum AMA1 to RON2; AlphaScreen AMA1-biotinylated RON2 peptide binding; 0.2% of 360,000 active; Potency, µM (highest dose often 58.2 µM), for the others: top-dose activity change, negative = inhibition, usual class: inhibitors;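 note: 0% = vehicle wells and -100% = peptide control; nearly all actives have a fitted effect of over 45% in size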
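AMA1 (3D7) with his tag at 25 nM final met compounds first, then biotinylated RON2 peptide at 25 nM; detection used donor plus acceptor beads, 10 µg/mL apiece, read by AlphaScreen after 30 min at room temperature.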
AmpC inh detg: AmpC beta-lactamase inhibition with detergent present; 0.041% of 370,000 active; Potency, µM (doses to about 114 µM), for inactives: top-dose activity change, negative = inhibition, actives largely listed as inhibitors; P00811; AmpC hydrolysis of nitrocefin, absorbance 480 nm, 0.01% Triton;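 note: 0% = no-compound wells and -100% = no-enzyme wells; nearly all actives have a fitted effect of over 25% in size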
Target sequence (P00811 whole entry, looked up): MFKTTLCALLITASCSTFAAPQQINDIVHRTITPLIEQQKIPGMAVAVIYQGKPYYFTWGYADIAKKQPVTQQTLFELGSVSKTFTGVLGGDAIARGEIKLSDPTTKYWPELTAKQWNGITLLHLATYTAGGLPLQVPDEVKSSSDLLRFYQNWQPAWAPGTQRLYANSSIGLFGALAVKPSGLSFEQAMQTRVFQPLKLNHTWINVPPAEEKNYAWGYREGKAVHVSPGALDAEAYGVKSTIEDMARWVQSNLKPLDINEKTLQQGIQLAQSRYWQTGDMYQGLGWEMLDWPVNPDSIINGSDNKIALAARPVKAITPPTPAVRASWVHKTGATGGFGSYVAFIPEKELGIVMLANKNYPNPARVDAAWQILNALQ
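AmpC (5.3 nM in the dispensed reagent) in 20 mM phosphate pH 7.0 with 0.01% (detergent screen) or 0.0001% Triton X-100 was preincubated with compounds for 15 min at room temperature. Nitrocefin was then added from an 800 uM solution, and hydrolysis was followed at 480 nm.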
MARV entry inh: blocks Marburg virus binding to or entry into cells; Marburg virus pseudotyped entry inhibition, cell reporter; Potency, µM (top dose mostly 37.8 µM), for inactives: at the highest dose activity change, negative = inhibition, most hits filed as inhibitors; 1.8% of 300,000 active; calls by dose curve; tested in HEK293 cells
AmpC no deterg: inhibitors of E. coli AmpC beta-lactamase without detergent. AmpC nitrocefin hydrolysis, absorbance 480 nm, 0.0001% Triton. 0.52% of 330,000 active. Potency, µM (top dose mostly 57.1 µM), for the others: top-dose activity change, negative = inhibition, usual class: inhibitors. P00811;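 note: plate controls were no compound for no effect and no enzyme for full effect; nearly all actives have a fitted effect of over 20% in size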
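20 mM phosphate pH 7.0 + 0.01% (detergent screen) or 0.0001% Triton X-100; 5.3 nM AmpC reagent; cpd preinc 15 min RT; nitrocefin (800 uM stock) to start; A480 q20 s × 4 min; Activity was normalised to no-enzyme and no-compound control wells.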
LASV entry inh: blocks Lassa virus binding to or entry into cells; Potency, µM (highest dose often 37.9 µM), inactives show at the highest dose activity change, negative = inhibition, actives largely listed as inhibitors; AID 540256; 1.2% of 300,000 active; Lassa virus pseudotype entry inhibition, cell reporter; calls by dose curve; tested in HEK293 cells; note: nearly all actives have a fitted effect of over 50% in size
Active calls of the source: *; ? = inconclusive; / = no result given; [ ] = another dose, or the depositor's remark. A selection: hits, their analogues and other compounds. The true share with any hit is near 2.3%. Unless noted, calls come from the whole dose curve; as a rule, active = well fitted curve in the direction sought with a large enough effect; inconclusive = small, poorly fitted or top-dose-only effect, or another doubt; inactive = no such curve, though single readings can be large; an effect the other way counts as inactive or inconclusive. Unless noted, % is set by controls: 0 for no effect and ±100 for the full control effect; potency is the fitted concentration of half-maximal effect.

SMILES | AMA1-RON2 inh | AmpC inh detg | MARV entry inh | AmpC no deterg | LASV entry inh
O=C(Nc1nc2ccc(F)cc2s1)C1CCN(S(=O)(=O)c2cc([N+](=O)[O-])ccc2Cl)CC1 | -11% | -10% | ? | ? | ?
CC(C)(C)c1ccc(OCC(=O)N/N=C/c2ccc(N3CCOCC3)cc2)cc1 | 2% | -6% | -23% | 88% | 0.092µM*
CC(=O)C1=C(c2ccc(Br)cc2)C(=O)c2ccccc2C1=O | 16µM* | ? | 5.2µM* | -21% | 2.5µM*
C=CCCN1C(=O)NC(c2ccccc2)C(C(C)=O)=C1C (stereo not given) | / | / | 29%[14.2 µM] | / | /
Cc1cccc(CSC(Nc2ccc(F)cc2)=C(C#N)C#N)c1 | -12% | -6% | 2.9µM* | -32% | ?
Cc1c(CCC(=O)NCc2ccc(F)cc2)c(=O)oc2cc(O)ccc12 | / | 9% | 18%[46.1 µM] | / | 3%[46.1 µM]
COc1ccccc1S(=O)(=O)Cc1ccc(C(=O)NCc2ccc(Cl)cc2)o1 | / | 5% | -6%[46.1 µM] | / | -26%[46.1 µM]
CCCCN(C)C(=O)c1ccc2c(c1)N(Cc1cccc(F)c1)C(=O)c1ccccc1S2 | / | 0% | / | / | ?
CCNC(=S)NC1CC2CCC(C1)N2Cc1ccccc1 (stereo not given) | 21% | -1% | 0.92µM* | -17% | 0%
CCCCC[C@]12Cc3cc(OC)c(OC)cc3[C@H](O1)c1c(cc(C)n(-c3ccccc3)c1=O)O2 | / | / | 31%[14.2 µM] | / | /
C/C(=N\NC(=O)c1ccncc1)c1cccs1 | 22% | 7% | / | -22% | /
CCn1c2ccccc2c2cc(CN3CCN(Cc4cc(OC)ccc4O)CC3)ccc21 | 13µM* | -11% | ? | 63% | ?
NC1N=CC(c2cc3ccccc3oc2=O)S1 (stereo not given) | / | / | -13%[46.1 µM] | / | /
O=C(Nc1ccccc1-c1ccccc1)c1ccc(Cl)c([N+](=O)[O-])c1 | -1%[11.6 µM] | 4% | 7.3µM* | -24% | 23µM*
C/C(=N\Nc1nc2ccccc2[nH]1)c1ccc2c(c1)OCO2 | 12% | 7% | 12µM* | -31% | ?
O=S(=O)(NCc1cn2ccsc2n1)c1ccc(Oc2ccccc2)cc1 | -7% | 0% | ? | 4µM* | -29%
CCc1ccc(/C=C/c2c[nH]c3ccccc23)[n+](CC)c1 | -6% | -6% | ? | -22% | 13µM*
O=C1NC(=O)N(Cc2ccccc2Cl)C(=O)/C1=C/c1cccs1 | -2% | -3% | / | 20µM* | /
CC(C)(C)c1ccc(C(=O)N2CC(=O)Nc3ccc(F)cc3C2c2ccc(F)cc2)cc1 (stereo not given) | / | -4% | ? | / | ?
CCc1ccc(/C=C/C(=O)c2cc(Br)ccc(=O)c2O)cc1 | -7% | -7% | ? | 28µM* | ?
Cc1ccc(NC(=O)C(c2ccccc2)N(C)C)cc1Cl (stereo not given) | 0% | ? | 11µM* | -21%[11.4 µM] | ?
Cc1cc(C)cc(NC(=O)[C@H](NC(=O)[C@@H]2Cc3ccccc3CN2)c2ccccc2)c1 | 16% | 1% | 1.4µM* | 24% | 30%[46.1 µM]
Cc1ccccc1OCCCN1C(=O)C(=O)c2cccc(C)c21 | 16µM* | ? | / | ? | /
CC(=O)Nc1ccc(S(=O)(=O)N(C)c2ccccc2)cc1 | -8% | -11% | ? | -17% | 5%
CN=c1scc(-c2ccc(F)cc2)n1/N=C/c1ccc(O)c(O)c1 | -6% | -13% | 18µM* | -34% | ?
CN1CCN(S(=O)(=O)c2ccc(N(C)Cc3ccc(C(F)(F)F)cc3)c([N+](=O)[O-])c2)CC1 | ? | -3% | 10µM* | 206% | ?
COC(=O)CSC1=C(C#N)C(c2ccc(F)cc2)CC(=O)N1 (stereo not given) | -12% | ? | / | -13% | /
CN(Cc1c(C(=O)N/N=C/c2ccccc2)nnn1-c1nonc1N)c1ccccc1 | 44% | -14% | / | -43% | /
